Experimental findings from PubChem BioAssay (NCATS) are described below.

The test system of assay [1] is CRL-7250. Briefly: Cytotoxic Profiling of Annotated Libraries Using Quantitative High-Throughput Screening (AID 1296008). Further: nearly all actives have a fitted effect of over 60% in size. Further: potency means the concentration at half of the fitted maximal effect. On max response: on the % scale 0 is the no-effect control and ±100 the full control effect. As to conditions: Five cell lines viability, CellTiter-Glo ATP luminescence, 48-72 h; max response: stronger effect = lower value. The gist of the method: (§1)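 Cells exposed to compounds for 48 or 72 hr at 37 degrees Celsius. Viability read as ATP-coupled luminescence with CellTiter-Glo after 10 min at room temperature.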
For orientation: In ATP-based viability assays light output follows the ATP content of the culture.

The subject of assay [2] is HEK293. Described as above. As to conditions: Five cell lines viability, CellTiter-Glo ATP luminescence, 48-72 h; max response: stronger effect = lower value. Put shortly: as §1
The subject of assay [3] is HaCat. Described as above. The conditions noted are these: Five cell lines viability, CellTiter-Glo ATP luminescence, 48-72 h; max response: stronger effect = lower value. Put shortly:
as §1

Assay [4] concerns KB-3-1. Described as above. The conditions noted are these: Five cell lines viability, CellTiter-Glo ATP luminescence, 48-72 h; max response: stronger effect = lower value. The gist of the method: as §1
The subject of assay [5] is NIH3T3. Described as above. As to conditions: Five cell lines viability, CellTiter-Glo ATP luminescence, 48-72 h; max response: stronger effect = lower value. The gist of the method:
as §1

In assay [6] the test system is C33A. Put plainly: Primary qHTS to identify gynecologic anti-cancer compounds using libraries of approved drugs and bioactive compounds (AID 1345084). Further: nearly all actives have a fitted effect of over 55% in size. Further: potency means the concentration at half of the fitted maximal effect. On activity change, negative = cytotoxicity: on the % scale 0 is the no-effect control and ±100 the full control effect. The conditions noted are these: Gynecologic cancer cell panel viability, ATPlite luminescence, 48 h; series mostly up to 57.5 µM. Put shortly: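 ATP-based viability (ATPlite), 1,000 cells/well, 16 h pre-incubation, 48 h compound at 37 C, 5% CO2, 15 min RT before read.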
Background: qHTS replaces the single test concentration by a dilution series.

Assay [7] relates to HEK293T. Put plainly: qHTS assay to identify novel small-molecules to repurpose for Merkel cell carcinoma treatment (AID 1296009). Further: nearly all actives have a fitted effect of over 60% in size. As to conditions: MCC and control cell lines, CellTiter-Glo viability, 72 h; series mostly up to 44.8 µM. Put shortly: (§2)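 Cells were incubated with compound for 72 hr at 37 degree celsius before CellTiter-Glo addition. Luminescence was normalized with no-cell wells as full cytotoxicity and DMSO as baseline.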

Assay [8] relates to HACAT. Described as above. As to conditions: MCC and control cell lines, CellTiter-Glo viability, 72 h; at 44.8 µM (top of the series) unless noted. Put shortly: as §2
Assay [9] deals with NIH3T3. The assay is described as above. The conditions noted are these: MCC and control cell lines, CellTiter-Glo viability, 72 h; at 44.8 µM (top of the series) unless noted. The gist of the method: as §2

“And” between values parts separate entries of the source, which are not always exact repeats. Equal values may be shown once. Records with an inconclusive call do not appear. A number with no mark means an inactive call. The source made the active and inactive calls. The call rests on the fitted dose curve; in most records, active means well fitted curve in the direction sought with a large enough effect; inconclusive means small, poorly fitted or top-dose-only effect, or another doubt; inactive means no such curve, though single readings can be large; an effect the other way counts as inactive or inconclusive.

Take `COc1ncc(-c2ccc3c(Nc4cc(Oc5cc(F)cc(F)c5)cc(C(=O)O)c4)c(S(=O)(=O)NC4CC4)cnc3c2)c(OC)n1`: the max response was -7.5% and -5.78% in assay [1]; 0.563% and -20.6% in assay [2]; -12% and 2.17% in [3]; 3.25% and -1.23% in assay [5]. Besides, the result in assay [4] was inactive. Further, in [6], the Potency entry was “inactive”.

For `COc1c(OC2OC(CO)C(O)C(O)C2O)ccc(O)c1C(=O)OCc1ccccc1O[C@@H]1O[C@H](CO)[C@@H](O)[C@H](O)[C@H]1O` (stereo partly drawn), the molecule was classed as inactive in assay [1], in [2] and in [4]. Also, the max response in [3] was 3.76%; in [5], -1.73%. Also, the Potency entry in [7] and in assay [6] was “inactive” throughout.

As to `CCC(=O)O[C@]1(C(=O)CCl)[C@@H](C)C[C@H]2[C@@H]3C[C@H](F)C4=CC(=O)C=C[C@]4(C)[C@@]3(F)[C@@H](O)C[C@@]21C`, the max response in assay [1] is -3.75%; in assay [3] it was -1.16%; in [4], -4.75% and -10.3%; in assay [5], 1.57%. The Potency entry in [6] was “inactive”.

For `CC(=O)OCCC(C)CCC1C(C)(O)CCC2C(C)(C)CCCC21C` (stereo not drawn), the max response in assay [1] is -8.91%; in assay [3], -0.371%; in [5] it was -3.93%. Besides, the molecule was classed as inactive in [2] and in assay [4]. For the same molecule, the Potency entry in assay [7] and in assay [6] was “inactive” throughout.

As for `Cc1nc2c(-c3cnc(N)nc3)nc(N3CCOCC3)nc2n1C(C)C`, the Potency in assay [1] is 291 nM (active) and 7.4 nM (active); in assay [2], 326 nM (active) and 23.4 nM (active); in assay [3] it was 2.06 µM (active) and 132 nM (active); in [4], 461 nM (active); in assay [5] it was 1.16 µM (active) and 234 nM (active); in assay [6], 1.41 µM (active).

Turning to `OC[C@H]1O[C@@H](n2cnc3c2NC=NC[C@H]3O)C[C@@H]1O`, the max response was 4.05% in assay [1]; -3.14% and 0.256% in assay [4]; -9.01% in [5]. Further, the call in [2] was inactive. The Potency entry in assay [7] and in assay [6] was “inactive” in each case.

Take `COC(=O)C1=CO[C@@H](O[C@@H]2O[C@H](CO)[C@@H](O)[C@H](O)[C@H]2O)[C@@H]2[C@@H](C)[C@@H](O)C[C@H]12`: the values for the max response in assay [1], in assay [3] and in assay [5] were -3.5%, -10.2% and 2.94%, respectively. The molecule was called inactive in assay [2] and in assay [4]. Besides, the Potency result in assay [7] and in [6] was “inactive” in each case.

In the case of `CCOc1cc2ncc(C#N)c(Nc3ccc(OCc4ccccn4)c(Cl)c3)c2cc1NC(=O)/C=C/CN(C)C`, the Potency in [2] is 1.42 µM (active); in assay [3] it was 224 nM (active). Further, in assay [4], the max response was -14.4%. Besides, the Potency result in assay [6] was “inactive”.

Turning to `COc1cc2c(Nc3ccc(Cl)c(Cl)c3F)ncnc2cc1OCC1C[C@@H]2CN(C)C[C@@H]2C1` (stereo partly drawn), the Potency was 16.4 µM (active) and 13.2 µM (active) in [2]; 231 nM (active) and 11.7 nM (active) in assay [3]; 18400 nM (active) in [4]; 1.3 µM (active) and 8.31 µM (active) in assay [5].

Take `C=C(C)[C@@H](C)[C@H]1O[C@]23C[C@]4(CO2)C(CCC2[C@@]5(C)CC[C@H](O[C@@H]6OC[C@H](O)[C@H](O[C@@H]7O[C@H](CO)[C@@H](O)[C@H](O)[C@H]7O)[C@H]6O[C@@H]6O[C@@H](CO)[C@H](O)[C@H]6O)C(C)(C)C5CC[C@]24C)C3[C@@](C)(O)[C@@H]1OC(C)=O` (stereo partly drawn): the call in [1], in assay [2] and in assay [5] was inactive. Also, the max response in assay [3] was -4.68%; in assay [4], -3.84%. Further, the outcome in assay [7] was “inactive [at 9.27 µM]”. Further, the activity change, negative = cytotoxicity in assay [6] is 0.663% [at 11.6 µM].

For `CC1(C)CC2C(C1)C1(C)CCC13OC3(CO)C2O` (stereo not drawn), the values for the max response in assay [1], in assay [3] and in assay [5] were -2.76%, -6.47% and 5%, respectively. Besides, the outcome in [2] and in assay [4] was inactive. Moreover, the Potency entry in assay [7] and in [6] was “inactive” throughout.

As to `C[C@@H]1O[C@@H](O[C@H]2[C@H](OC(=O)C34CCC(C)(C)CC3C3=CCC5C6(C)CC(O)C(O[C@@H]7O[C@H](CO)[C@@H](O)[C@H](O)[C@H]7O)C(C)(C(=O)O)C6CCC5(C)C3(CO)CC4)O[C@H](C)[C@H](O)[C@@H]2O)[C@H](O)[C@H](O)[C@H]1O[C@@H]1OC[C@@H](O)[C@H](O)[C@H]1O` (stereo partly drawn), the max response in assay [1] is -4.64%; in assay [3] it was 3.66%; in [5], 2.3%. Further, the molecule was called inactive in assay [2] and in [4]. In addition, in assay [7], the outcome was “inactive [at 9.27 µM]”. For the same molecule, the activity change, negative = cytotoxicity in [6] is 7.58% [at 11.6 µM].

Take `CC(=O)c1cnc2ccc(-c3cc(Cl)c(O)c(Cl)c3)nc2c1NC1CCC(CN(C)C)CC1` (stereo not drawn): the Potency was 166 nM (active) and 1.19 µM (active) in assay [1]; 52.4 nM (active) and 237 nM (active) in [2]; 33.1 nM (active) in assay [3]; 75 nM (active) in assay [4]; 93.3 nM (active) and 299 nM (active) in assay [5]; 0.224 µM (active) in assay [6].

Turning to `CC[C@H]1OC(=O)C[C@@H](O)[C@H](C)[C@@H](O[C@@H]2O[C@H](C)[C@@H](O)[C@H](N(C)C)[C@H]2O)[C@@H](CCN2C[C@H](C)C[C@H](C)C2)C[C@@H](C)C(=O)/C=C/C(C)=C/[C@@H]1CO[C@@H]1O[C@H](C)[C@@H](O)[C@@H](OC)[C@H]1OC`, the max response in [1] was 1.46%; in [4] it was 2.68% and 4.42%. Also, the result in assay [3], in [5], in assay [8] and in assay [9] was inactive. In addition, the Potency entry in [6] was “inactive”.

For the molecule `COc1cccc2c1CCC[C@H]2CN(C)CCc1ccc2ccoc2c1`, the molecule was classed as inactive in [1] and in [2]. Moreover, the max response in assay [3] is 3.47%; in assay [4] it was 4.61%; in assay [5] it was -8.39%. In addition, the Potency result in assay [7] and in assay [6] was “inactive” throughout.
